Compounds with a hit are over-represented: about 4.6% of the library has one in this group of screens.
HSF1 inh: HSF1 inhibitors in luciferase reporter cells, primary screen, cell-based, NIH3T3, luminescence. 300,000 compounds, 0.77% hits. NIH3T3-HGL HSE-luciferase, MG132-induced, luminescence 8 h; active compounds read low. activity change, negative = inhibition, % at 7.5 µM (by protocol);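 active = more than half of replicate wells show activity change below -50%, luminescence cut by over half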;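 also: luciferase reports HSF-1 transcriptional activity via heat shock element; 0% = median of DMSO wells and -100% = zero luminescence signal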
HSF-1 act: HSF-1 activators, primary screen, NIH3T3-HGL cells, MG132 stress, luminescence, single point | NIH3T3-HGL HSF-1 luciferase reporter, 8 h; 100% = twice DMSO control signal | activation, % at 9 µM | 300,000 compounds, 1.7% hits | AID 504408, 2011;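 active = mean replicate activation of at least 50% with a set share of replicates each reaching 50%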;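 also: 0% = median of the neutral control wells and 100% = twice that signal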
GAA850 FXN act: FXN promoter activators, primary screen, cell-based, luciferase luminescence, HEK293 lucGAA850; activation, % at 6 µM; HEK293 lucGAA850 FXN promoter luciferase reporter, 24 h; percent of 10 µM SAHA response; 360,000 compounds, 0.56% hits; AID 540364, 2011;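 active = activation above the average of all compounds screened plus 3 SD, cutoff fixed separately per campaign, cut at about 7.5% in these data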;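 also: 0% = DMSO wells and 100% = 10 µM SAHA wells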
AHR activator: AHR activators, primary screen, cell-based, luminescence, luciferase reporter, human. Aryl hydrocarbon receptor (Homo sapiens), P35869. AHR-responsive luciferase reporter cells. activation, % at 5 µM. 320,000 compounds, 2.5% hits. AID 2796, 2010; in the data active = activation above about 47%;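 also: 0% = vehicle wells and 100% = reference agonist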
Target sequence (P35869 whole entry, looked up): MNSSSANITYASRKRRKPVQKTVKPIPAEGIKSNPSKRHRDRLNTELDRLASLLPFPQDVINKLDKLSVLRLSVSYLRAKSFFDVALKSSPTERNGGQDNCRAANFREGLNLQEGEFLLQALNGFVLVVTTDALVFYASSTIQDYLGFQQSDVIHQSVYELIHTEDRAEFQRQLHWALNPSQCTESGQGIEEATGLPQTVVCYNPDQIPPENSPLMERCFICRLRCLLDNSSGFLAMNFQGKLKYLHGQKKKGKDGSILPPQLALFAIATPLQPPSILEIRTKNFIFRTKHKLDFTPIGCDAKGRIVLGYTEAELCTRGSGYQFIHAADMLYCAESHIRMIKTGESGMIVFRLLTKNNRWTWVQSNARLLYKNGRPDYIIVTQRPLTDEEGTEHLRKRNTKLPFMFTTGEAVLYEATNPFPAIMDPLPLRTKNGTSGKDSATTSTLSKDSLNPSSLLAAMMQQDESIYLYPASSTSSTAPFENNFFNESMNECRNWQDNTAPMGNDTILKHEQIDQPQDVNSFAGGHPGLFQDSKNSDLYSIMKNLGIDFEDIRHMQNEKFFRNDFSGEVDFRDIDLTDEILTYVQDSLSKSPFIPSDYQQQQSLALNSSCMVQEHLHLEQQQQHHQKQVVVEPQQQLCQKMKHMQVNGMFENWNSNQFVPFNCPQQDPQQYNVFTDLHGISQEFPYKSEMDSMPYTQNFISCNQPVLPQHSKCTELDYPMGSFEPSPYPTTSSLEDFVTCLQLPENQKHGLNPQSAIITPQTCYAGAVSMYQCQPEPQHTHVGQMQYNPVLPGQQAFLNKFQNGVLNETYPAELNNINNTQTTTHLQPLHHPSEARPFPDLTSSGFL
* = called active by the depositor; ? = inconclusive; nt = no result shown.

SMILES	HSF1 inh	HSF-1 act	GAA850 FXN act	AHR activator
COc1cccc2cc(C(=O)OC3CCN(C)CC3)c(=O)oc12	-68.0*	-74.4	-0.6	0.7
Cc1nn(C)cc1C(=O)Nc1ccc2c(c1)OCCO2	-6.7	-3.8	-3.7	47.5*
Cc1c(/C(O)=C2/C(=O)C(=O)N(Cc3cccnc3)C2c2cccs2)cnn1-c1ccccc1 (configuration not stated)	-64.1*	-67.9	-6.6	-1.5
COc1cc(OC)cc(C(=O)N2CCN(Cc3cccc(F)c3)CC2)c1	7.7	9.8	0.6	1.9
COc1ccccc1Nc1nc(NCCC(C)C)nc(N)c1[N+](=O)[O-]	5.0	4.4	2.5	48.9*
COc1ccccc1C(O)(C(=O)N(NC(C)=O)c1ccccc1)c1ccccc1OC	-62.5*	-71.5	-0.6	nt
CC(=O)Nc1ccc(-c2csc(N/N=C\c3ccncc3)n2)cc1	-3.3	17.8	-0.9	61.4*
COc1ccc(-n2c(C)c(C(C)=O)c(C(C)=O)c2C)cc1	-63.7*	-72.1	2.2	1.7
O=C(O)c1ccc(COc2ccccc2Cl)cc1	-5.0	3.9	7.1	4.7
CCN1C(=S)SC(=O)C1=C1C=C(C)OC(C)=C1	0.5	9.0	1.9	-0.6
COc1ccc(/C=N/Nc2cc(C)nc3c(C)cccc23)cc1	9.9	32.5	0.9	70.8*
O=C(CCc1ccccc1)Nc1cc2c3c(c1)CC(=O)N3CCC2	-5.8	0.3	0.1	11.2
COCCN(Cc1cn[nH]c1-c1ccc2cc(OC)ccc2c1)C(C)C	37.8	56.3*	3.5	nt
Cc1ccc2cc(CN(Cc3ccco3)C(=S)NCC3CCCO3)c(=O)[nH]c2c1 (configuration not stated)	21.7	38.4	-0.1	-2.7
CN(C)C(=C(C#N)C#N)N1CCN(c2ccc(Cl)cc2)CC1	-11.2	-7.6	-0.8	68.5*
COc1ccc(C(=O)c2sc3nc(-c4ccccc4)ccc3c2N)cc1	-3.2	18.6	-2.0	38.7
COc1cccc(NC(=O)c2ccccc2-c2nc(-c3cccc(C)c3)no2)c1	nt	nt	-1.6	19.6
Cc1nc(NC(=O)c2ccc(F)cc2)nc2cc3c(cc12)OCO3	-0.6	6.4	0.4	64.7*
COc1cc2c(cc1NCc1ccccn1)oc1ccccc12	21.6	36.7	4.5	62.7*
O=C(NNc1c2ccccc2nc2ccccc12)c1ccc(O)cc1O	20.9	36.4	1.8	3.5
O=S(=O)(Nc1cccc(-c2nc3cccnc3s2)c1)c1cccs1	4.1	-20.8	3.5	5.1
CN1C(=O)C2(NCCc3c2[nH]c2ccccc32)c2ccccc21 (configuration not stated)	-10.7	0.9	-1.5	7.6
O=C(CCCC1=NS(=O)(=O)c2ccccc2N1)NCCc1ccc(Cl)cc1	6.3	8.4	0.4	1.4
COC(=O)c1ccc(/C=N/Nc2nc(-c3ccccc3)cs2)cc1	0.1	-5.8	0.7	49.8*
COc1ccccc1/C=C\C=N\NC(=O)CCn1nnc2ccccc21	1.3	4.7	4.1	74.1*
SMILES	HSF1 inh	HSF-1 act	GAA850 FXN act	AHR activator
CN(C(=O)c1ccccc1C(=O)OCC(=O)Nc1ccc(S(N)(=O)=O)cc1)c1ccccc1	-78.7*	-82.5	-1.5	-0.6
CC(=O)N1N=C(c2ccc(C)cc2)CC1c1ccc2c(c1)OCO2 (configuration not stated)	27.0	42.5	6.3	10.7
COc1cccc(-n2cc3c(=O)n(C)c(=O)n(C)c3c2)c1	33.5	43.9	4.8	58.6*
Cc1cc2cc(C)c(NCCNC(=O)c3cccc(F)c3)nc2cc1C	2.9	26.9	2.5	56.1*
CCc1n[nH]c(=S)n1/N=C/c1cc(Br)c(OC)cc1OC	-6.4	-6.3	3.1	76.5*
CC1CC(C)CN(C(=O)c2nn(C)c3c2CSc2ccccc2-3)C1 (configuration not stated)	-19.0	-32.3	-1.0	14.4
Cc1ccc(OCC(=O)N2CCCc3ccccc32)cc1	nt	nt	-1.0	0.2
Cc1ccc(C(=O)N/N=c2\sc3ccccc3n2C)cc1	22.7	?	5.1	94.9*
Cc1cccnc1NC(=O)Nc1ccc(Cl)cc1	11.6	30.6	6.6	74.4*
C[C@@H]1CN([C@H](C)CO)C(=O)c2c(c3ccccc3n2C)-c2ccccc2CO[C@@H]1CN(C)C(=O)Nc1ccc2c(c1)OCO2	nt	nt	-7.2	nt
Cc1cnc(C(=O)Nc2ccccc2-n2cccc2)cn1	-60.3*	-68.0	-0.1	9.7
O=C(O)CCCC(=O)Nc1ccccc1C(=O)N1CCOCC1	-5.8	-7.2	1.1	0.4
COc1ccc(-c2cc(C(=O)N(C)Cc3ccc(F)cc3)c3ccccc3n2)cc1OC	-0.9	-1.5	0.1	64.3*
Clc1ccc(-c2nc3ccccn3c2CN2CCCCC2)cc1	24.0	51.8*	-1.9	1.8
COc1ccc(-c2oc3cccnc3c2/C=C/c2ccc(OC)c(OC)c2)cc1	23.9	5.5	1.6	47.1*
O=C1/C(=C/c2ccc(F)cc2)Oc2cc(OC(=O)N3CCOCC3)ccc21	18.1	?	-0.5	0.0
Cc1cc(NC(=O)c2cc(-c3ccc(C)s3)nc3ccccc23)no1	-4.3	-0.7	0.8	11.4
O=Cc1c(Cl)nc2ccccn12	4.3	10.0	-0.8	1.0
CCNS(=O)(=O)c1ccc(CCC(=O)NCc2ccc3c(c2)OCO3)cc1	6.8	53.8*	-1.0	3.4
Cc1nc(C(=O)NNC(=O)c2ccccc2Cl)c(C(F)(F)F)o1	-4.4	-14.9	1.1	-0.2
O=[N+]([O-])c1ccc(O)c(C=Nc2ccc3nc(-c4ccccc4)[nH]c3c2)c1	0.6	6.9	3.5	66.7*
COc1ccccc1N(C(=O)c1ccco1)C(C(=O)NC1CCCC1)c1ccc(N2CCOCC2)cc1 (configuration not stated)	-4.2	-7.5	-0.9	-1.7
Cc1ccccc1-c1noc(-c2ccccc2F)n1	25.9	54.1*	5.0	6.5
Cc1ccc(Nc2cc(C)c3c(O)cccc3n2)cc1C	-56.0*	-56.6	4.0	29.6
CCOCCCNC(=O)C(c1ccc(OC)cc1)N(Cc1ccc2c(c1)OCO2)C(=O)c1cnccn1 (configuration not stated)	-0.2	-1.3	-0.1	2.5
SMILES	HSF1 inh	HSF-1 act	GAA850 FXN act	AHR activator
O=c1cc(CSc2nnc(COc3ccc(Cl)cc3)o2)c2ccccc2[nH]1	10.4	5.5	0.9	27.1
CCCn1nc2cc(C(=O)NC3CCCc4ccccc43)ccc2c1OCC (configuration not stated)	-5.5	14.0	-0.8	10.4
COc1ccc(CN(C)Cc2c(O)ccc3cc(Br)ccc23)cc1OC	86.8	113.8*	1.0	2.5
CCCCn1c(SCC(=O)NCc2ccco2)nc2c(sc3ccccc32)c1=O	-65.3*	-73.4	-3.3	12.8
O=C(COc1ncnc2c1cnn2-c1ccccc1)Nc1ccc(S(=O)(=O)N2CCCCC2)cc1	-3.0	0.7	-0.2	-0.5
COc1ccccc1CNC(=O)Nc1cccs1	22.7	31.8	1.9	11.5
COc1ccc2c(c1)-c1nc(/N=C/c3c(O)ccc4ccccc34)sc1CC2	39.2	63.4*	1.4	nt
